Compound activity from PubChem BioAssay.
This is a sample that favours compounds with a hit; in the whole collection about 6.1% have one here.
D1 ag: human D1 receptor agonism; P21728; HEK293 T-REx D1 cells, calcium flux, agonist mode; activation, % at 2 µM; 360,000 compounds, 1% hits; AID 504660; in the data active = activation above about 30%; note: 0% is about no effect
Target sequence (P21728 whole entry, looked up): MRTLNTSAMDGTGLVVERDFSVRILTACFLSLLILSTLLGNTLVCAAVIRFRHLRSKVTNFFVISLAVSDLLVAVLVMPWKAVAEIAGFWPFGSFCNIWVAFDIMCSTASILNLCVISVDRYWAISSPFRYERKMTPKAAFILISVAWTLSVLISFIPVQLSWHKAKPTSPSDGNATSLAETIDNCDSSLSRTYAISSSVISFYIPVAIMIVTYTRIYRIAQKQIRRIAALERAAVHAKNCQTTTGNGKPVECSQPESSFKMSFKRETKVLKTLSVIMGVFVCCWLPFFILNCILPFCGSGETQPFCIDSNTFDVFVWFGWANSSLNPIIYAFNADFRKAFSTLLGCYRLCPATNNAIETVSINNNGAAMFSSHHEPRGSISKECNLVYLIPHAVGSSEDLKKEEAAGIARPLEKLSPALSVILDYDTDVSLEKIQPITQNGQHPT
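Agonism was scored from calcium flux recorded over 180 s (1 read/s) after pintool compound addition, following a 10-cycle baseline. Cells were inducible force-coupled HEK293 TREx D1, plated overnight at 30 C and loaded with no-wash calcium dye.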
D1 PAM: potentiators of human D1 dopamine receptor; 360,000 compounds, 0.036% hits; P21728; potentiation, % at 10 µM; HEK293 TREx D1 cells, calcium flux, dopamine EC20 potentiation; in the data active = potentiation above about 30%; note: 0% is about no effect
DRD3 antagonist: D3 dopamine receptor (human) antagonism. D3R cells, DiscoveRx beta-arrestin luminescence, antagonist mode; active compounds read low. max response, negative = inhibition, %. 360,000 compounds, 2.5% hits. P35462; in the data active = max response below about -50%; inconclusive = no clear call, values can overlap the other calls; note: % is set by controls: 0 for no effect and ±100 for the full control effect
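Cells plated overnight at 1500 cells/well, then exposed to library compounds with dopamine controls for 90 minutes at 37 degrees C. DiscoveRx reagent added for 30–60 minutes at room temperature; luminescence read, quantitative HTS format.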
D1 antagonist: human D1 dopamine receptor antagonism. 360,000 compounds, 3.2% hits. HEK293 TREx D1 cells, calcium flux, dopamine EC80; active compounds read low. P21728. activity change, negative = inhibition, % at 10 µM; in the data active = activity change below about -30%; note: % is set by controls: 0 for no effect and ±100 for the full control effect
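Kinetic fluorescence of a calcium dye serves as the read-out. D1-expressing Hek293 Trex cells, induced overnight at 30 C, are exposed to compound for 180 s before an EC80 dopamine addition, then read 180 s further.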
D3 ag: activates the human D3 dopamine receptor; P35462; D3R DiscoveRx beta-arrestin cells, luminescence, 90 min; max activation, %; 410,000 compounds, 0.58% hits; in the data active = max activation above about 30%; note: 0% is about no effect
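Agonist mode: compounds and dopamine controls were applied to plated cells for 90 min at 37 degrees C after an overnight attachment at 1500 cells/well. Luminescent read-out followed 30 - 60 minutes at room temperature with DiscoveRx detection reagent.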
* = called active by the depositor; u = inconclusive; x = no result given.

SMILES	D1 ag	D1 PAM	DRD3 antagonist	D1 antagonist	D3 ag
CC(=O)c1ccc(NC(=O)C(C)n2nc(-c3ccccc3)ccc2=O)cc1 (stereo unspecified)	11	-1	x	7	-6
O=S(O)CO	x	x	x	x	3
CCCn1c(CN2CCN(C(=O)OCC)CC2)nc2c1c(=O)n(C)c(=O)n2C	0	6	14	-5	127*
O=c1nc2ccccc2c2n1CC(CN1CCN(c3ccccc3F)CC1)N2 (stereo unspecified)	1	-6	-69*	-5	-16
Nc1c(CO)nnn1-c1ccccc1	8	-3	-54*	2	-19
O=C(CN1CCN(S(=O)(=O)c2ccc(Br)cc2)CC1)Nc1ccc(F)cc1F	1	-7	-51*	-21	-1
CCn1c(Oc2cccc(Br)c2)nc2c1c(=O)n(C)c(=O)n2C	2	-5	7	-7	1
N#Cc1nc(-c2ccc(OCc3ccccc3)cc2)oc1NCCN1CCOCC1	11	-4	x	-27	x
CCOC(=O)Cc1ccc(NC(=O)N(Cc2ccc(OC)cc2)C2CCN(C(C)=O)CC2)cc1	-2	6	x	-6	3
COc1ccc(CCNC(=O)CCN2C(=O)COc3ccc(C)cc32)cc1OC	x	x	-65*	x	-3
COc1ccc(CC(=O)Nc2sc3c(c2C(=O)Nc2cccc(C)c2)CCCCC3)cc1	-2	3	x	5	-1
COc1ccc2nc3sc(C(=O)NCCCN4CCc5ccccc5C4)cc3cc2c1	1	3	-88*	-4	-24
CN(N=Nc1ccc([N+](=O)[O-])cc1)c1ccccc1	2	-2	12	-1	-1
O=C(CN1C(=O)COc2ccc(Cl)cc21)Nc1ccc(F)cc1	25	-6	x	-34*	5
CCCCn1c(=O)c2oc3ccccc3c2n(Cc2ccc(OC)cc2)c1=O	1	0	x	2	-15
O=C(Nc1ccc(F)cc1F)C1CCN(S(=O)(=O)c2ccc3[nH]c(=O)ccc3c2)CC1	0	-4	x	-2	3
CCOC(=O)C1Nc2ccccc2C2C(O)C(O)CC12 (stereo unspecified)	x	x	-52*	x	-34
CN(CCOc1ccccc1Cl)Cc1ccccc1	0	-9	-76*	-1	5
Cc1ccc2nc(SCC(=O)Nc3nonc3N)[nH]c2c1	0	-2	8	0	-1
CC(C)Cn1cnc2c(c(-c3ccccc3)c(-c3ccccc3)n2Cc2ccco2)c1=N	34*	-2	-62*	20	-2
CC(C)c1ccc(C2c3c(-c4ccccc4O)n[nH]c3C(=O)N2Cc2ccncc2)cc1 (stereo unspecified)	0	3	x	5	3
Clc1ccc(OCCCn2cncn2)cc1Cl	56*	-19	-15	-28	-6
O=C(CC(c1ccccc1)c1ccccc1O)NCCN1CCOCC1 (stereo unspecified)	0	0	-55*	-53*	-4
COc1ccccc1-c1nnc(C2CCN(S(=O)(=O)c3ccc([N+](=O)[O-])cc3)CC2)o1	37*	-7	-6	-3	-2
CC(=O)N1CCc2c(sc(NC(=O)CSc3ccc(F)cc3)c2-c2nc3ccccc3s2)C1	2	-2	x	x	-13
SMILES	D1 ag	D1 PAM	DRD3 antagonist	D1 antagonist	D3 ag
CCOc1ccc2c(c1)c(=O)c(S(=O)(=O)c1ccc(Cl)cc1)cn2Cc1ccccc1C	2	-2	x	-3	-2
Cc1cccc(NC(=S)NC(=O)c2cc(-c3ccccc3)nc3ccccc23)c1	1	5	-54*	0	-14
Cc1ccc(S(=O)(=O)N(C)CC(=O)N2CCN(Cc3ccc4c(c3)OCO4)CC2)cc1	3	-6	-10	-18	-22
Cc1ccc2nc(-c3cccc(NC(=O)CSc4ccc(Cl)cc4)c3)oc2c1	5	-4	x	-1	-1
Cc1ccccc1Cn1c(=O)n(CC2CCC(C(=O)N3CCC(C)CC3)CC2)c(=O)c2sccc21 (stereo unspecified)	2	-2	x	-3	7
Cc1ccc(CNC(=O)c2cccc3c2C(=O)c2ccc(N4CCCCC4)cc2S3(=O)=O)cc1	97*	5	43	17	-7
CCn1c(SCC(=O)Nc2sc3c(c2C#N)CCCC3)nnc1-c1ccco1	5	-5	-72*	-1	-5
CCCc1cc(=O)[nH]c2nnc(SCC)n12	-4	0	x	x	8
COc1ccc(CCNC(=S)Nc2ccccc2)cc1	7	-14	-23	-36*	-6
O=C(NCc1ccccc1C(F)(F)F)c1cccc2c1C(=O)c1ccc(N3CCOCC3)cc1S2(=O)=O	x	x	73	x	38*
C/C(=N\NC(=O)COc1ccccc1-c1ccccc1)c1ccccn1	12	1	-58*	-2	-22
c1ccc(CN2CCC(Nc3nc(-c4ccccc4)nc4ccccc34)CC2)cc1	7	-2	-2	-1	-11
COc1ccc(CCN(C)C(=O)CSc2nccn2C)cc1OC	4	-2	3	3	2
CCN1C(=O)c2ccccc2S(=O)c2ccc(C(=O)NCCN(CC(C)C)CC(C)C)cc21 (stereo unspecified)	0	-3	-65*	-4	-21
Cc1ccc(C)c(NC(=O)CN(C)C(=O)c2ccc(-n3cncn3)c([N+](=O)[O-])c2)c1	1	-16	23	8	6
COc1ccc(/C=C/C(=O)NC(=S)N2CCN(c3ccccc3OC)CC2)cc1	2	0	-50*	-8	-16
CC(CC(=O)Nc1ccc(C(N)=O)cc1)c1ccccc1 (stereo unspecified)	2	-3	u	3	-3
O=C(C1CCN(S(=O)(=O)c2cccc3nsnc23)CC1)N1CCc2ccccc21	x	x	-3	x	-4
Cc1ccc(NCC(=O)Nc2ccc(Br)cc2)cc1C	5	-7	2	-48*	2
CCN(CCNc1ccc(Cl)cc1[N+](=O)[O-])C(=O)c1cc([N+](=O)[O-])c(N(C)C)cc1OC	3	-7	-16	-80*	6
N=c1c2c(-c3ccccc3)c(-c3ccccc3)n(Cc3ccco3)c2ncn1Cc1ccccc1	35*	-1	-19	8	0
Cc1ccc(NC(=O)CCc2nnc3n(CC(C)C)c(=O)c4ccccc4n23)cc1C	-1	-2	x	14	6
COCCNC(=O)c1ccc(CSc2nc3ccccc3s2)cc1	12	-8	1	-34*	-1
COc1cccc(CSc2nc3n(n2)C(CC(C)C)C(C(=O)Nc2ccccc2C)=C(C)N3)c1 (stereo unspecified)	0	2	x	-12	-8
O=C(Nc1cccc(Br)c1)c1ccc(Cl)c(S(=O)(=O)N2CCOCC2)c1	0	2	17	5	12
